14 compounds from the supplement of paper PMC10646978 can be followed below.

Conditions in all cases: modulator concentration 10 µM
For assay [1], the system named is RAW-Dual (murine macrophage reporter line). Description: NF-kB reporter (SEAP) activity fold change vs agonist alone; higher = enhanced NF-kB activity. A digest of the protocol:
(§1)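 Overnight stimulation with a PRR agonist followed pre-incubation for 1 hour at 37 °C with compound at 10 μM final. This was done in RAW-Dual murine macrophage reporter cells seeded at 50 000 per well in 384-well plates. NF-κB (SEAP, QUANTI-Blue absorbance at 620 nm) and IRF (Lucia luciferase, QUANTI-Luc luminescence) were read from the supernatant. Each reporter's fold change relative to the mean agonist-only control on the same plate was averaged over replicate plates.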

Assay [2] has the same test system. Description: IRF reporter (Lucia luciferase) activity fold change vs agonist alone; higher = enhanced IRF activity. A digest of the protocol:
as §1

For assay [3] the test system is unchanged. As to the kind of experiment: viability score (confluency relative to resting cells, overnight) (fraction); higher = more viable, active = viable (0.7 or more). In a few lines:
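Confluency was the readout: RAW-Dual macrophages were imaged with IncuCyte after an overnight exposure to compound at 10 μM final. IncuCyte software produced two masks over all imaged wells. The viability score expresses confluency against resting cells, and both masks had to exceed 70% of resting cells for a compound to meet the cutoff.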

Where [4] appears, read: agonist: CpG ODN 1826 0.5 ug/mL.

± gives the standard deviation.

Take `COc1ccc(C2Nc3ccc(C(=O)c4ccccc4)cc3NC3=C2C(=O)CCC3)c(OC)c1` (stereo not drawn): the NF-kB reporter in assay [1] (setting [4]) turned out to be 0.77 ± 0.06; in assay [1] (agonist: LPS 0.1 ug/mL) it was 0.844 ± 0.04; in assay [1] (agonist: MPLA […]) it was 1.08 ± 0.095. The IRF reporter in assay [2] (agonist: 3'3'-cGAMP 10 ug/mL) worked out at 0.933 ± 0.047; in assay [2] (agonist: LPS 0.1 ug/mL) it was 1.41 ± 0.11; in assay [2] (agonist: MPLA […]) it was 1.58 ± 0.17. In assay [3], the viability score is 1.01 (active).

Consider `COc1ccc(OC)c(NC(=O)COc2cccc3c2OC(C)(C)C3)c1`, for which the NF-kB reporter in assay [1] (setting [4]) stood at 0.489 ± 0.039; in assay [1] (agonist: LPS 0.1 ug/mL), 1.2 ± 0.095; in assay [1] (agonist: MPLA […]) it was 1.22 ± 0.053. Also, the IRF reporter is 0.777 ± 0.054 in assay [2] (agonist: 3'3'-cGAMP 10 ug/mL), 0.912 ± 0.059 in assay [2] (agonist: LPS 0.1 ug/mL) and 1.02 ± 0.077 in assay [2] (agonist: MPLA […]). Moreover, the viability score in assay [3] was 0.976 (active).

For `COc1ccc(-c2nc(CNC(=O)C3CCN(c4cc(C5CC5)ncn4)CC3)cs2)cc1`, the NF-kB reporter in assay [1] (setting [4]) was determined as 0.957 ± 0.066; in assay [1] (agonist: LPS 0.1 ug/mL) it was 1.4 ± 0.11; in assay [1] (agonist: MPLA […]) it was 1.16 ± 0.05. Besides, the IRF reporter in assay [2] (agonist: 3'3'-cGAMP 10 ug/mL) was determined as 1.05 ± 0.062; in assay [2] (agonist: LPS 0.1 ug/mL), 1.24 ± 0.14; in assay [2] (agonist: MPLA […]), 1.29 ± 0.25. Moreover, the viability score in assay [3] is 1 (active).

With `O=C(NCCN1CCN(c2ccc(Cl)cc2)CC1)c1ccno1`, the NF-kB reporter in assay [1] (setting [4]) turned out to be 0.933 ± 0.071; in assay [1] (agonist: LPS 0.1 ug/mL), 0.992 ± 0.082; in assay [1] (agonist: MPLA […]) it was 2 ± 0.72. Moreover, the figures for the IRF reporter in assay [2] (agonist: 3'3'-cGAMP 10 ug/mL), in assay [2] (agonist: LPS 0.1 ug/mL) and in assay [2] (agonist: MPLA […]) were 1.01 ± 0.05, 1.24 ± 0.26 and 1.36 ± 0.49, respectively. Moreover, in assay [3], the viability score is 0.96 (active).

For `CCN1C(=O)C(=Cc2nc3ccccc3c(=O)n2-c2ccc(C)cc2)c2ccccc21`, the NF-kB reporter in assay [1] (setting [4]) was 1.06 ± 0.085; in assay [1] (agonist: LPS 0.1 ug/mL), 1.08 ± 0.071; in assay [1] (agonist: MPLA […]), 0.994 ± 0.077. Further, the IRF reporter in assay [2] (agonist: 3'3'-cGAMP 10 ug/mL) is 0.89 ± 0.035; in assay [2] (agonist: LPS 0.1 ug/mL), 1.55 ± 0.28; in assay [2] (agonist: MPLA […]) it was 1.11 ± 0.078. The viability score in assay [3] is 1.01 (active).

Take `CS(=O)(=O)N(CC(=O)Nc1ccccc1Br)c1ccc(Cl)c(C(F)(F)F)c1`: the NF-kB reporter in assay [1] (setting [4]) came out at 0.796 ± 0.13; in assay [1] (agonist: LPS 0.1 ug/mL), 0.971 ± 0.076; in assay [1] (agonist: MPLA […]) it was 0.77 ± 0.072. The IRF reporter in assay [2] (agonist: 3'3'-cGAMP 10 ug/mL) was 1.15 ± 0.055; in assay [2] (agonist: LPS 0.1 ug/mL) it was 1.13 ± 0.23; in assay [2] (agonist: MPLA […]), 1.2 ± 0.15. Also, the viability score in assay [3] was 0.999 (active).

Turning to `COCCN1C(=O)CN(C2CCN(Cc3cc(OC)cc(OC)c3)CC2)C1=O`, the NF-kB reporter in assay [1] (setting [4]) came out at 0.918 ± 0.047; in assay [1] (agonist: LPS 0.1 ug/mL), 1.14 ± 0.11; in assay [1] (agonist: MPLA […]), 0.881 ± 0.04. Moreover, the IRF reporter stood at 0.979 ± 0.051 in assay [2] (agonist: 3'3'-cGAMP 10 ug/mL), 1.09 ± 0.12 in assay [2] (agonist: LPS 0.1 ug/mL) and 1.13 ± 0.13 in assay [2] (agonist: MPLA […]). The viability score in assay [3] was 1.01 (active).

As for `Cc1ccc2c(c1)C(=O)CC(O)(C(F)F)O2` (stereo not drawn), the results for the NF-kB reporter in assay [1] (setting [4]), in assay [1] (agonist: LPS 0.1 ug/mL) and in assay [1] (agonist: MPLA […]) were 0.922 ± 0.073, 1 ± 0.067 and 0.954 ± 0.062, respectively. The IRF reporter in assay [2] (agonist: 3'3'-cGAMP 10 ug/mL) worked out at 0.764 ± 0.12; in assay [2] (agonist: LPS 0.1 ug/mL) it was 0.984 ± 0.089; in assay [2] (agonist: MPLA […]), 0.959 ± 0.14. For the same compound, the viability score in assay [3] is 1 (active).

Consider `O=C(CCCN1CCN(c2ccccn2)CC1)c1ccc(F)cc1`, for which the NF-kB reporter in assay [1] (setting [4]) stood at 0.595 ± 0.084; in assay [1] (agonist: LPS 0.1 ug/mL) it was 1.05 ± 0.1; in assay [1] (agonist: MPLA […]), 0.952 ± 0.056. In addition, the results for the IRF reporter in assay [2] (agonist: 3'3'-cGAMP 10 ug/mL), in assay [2] (agonist: LPS 0.1 ug/mL) and in assay [2] (agonist: MPLA […]) were 0.924 ± 0.12, 1.37 ± 0.12 and 1.15 ± 0.12, respectively. Moreover, in assay [3], the viability score is 0.977 (active).

Take `Cc1ccc(C(=O)NC(=Cc2ccccc2)C(=O)NCCCn2ccnc2)cc1`: the NF-kB reporter in assay [1] (setting [4]) was determined as 0.949 ± 0.077; in assay [1] (agonist: LPS 0.1 ug/mL) it was 1.03 ± 0.069; in assay [1] (agonist: MPLA […]), 0.907 ± 0.083. The IRF reporter in assay [2] (agonist: 3'3'-cGAMP 10 ug/mL) came out at 1.01 ± 0.045; in assay [2] (agonist: LPS 0.1 ug/mL) it was 1.45 ± 0.25; in assay [2] (agonist: MPLA […]) it was 1.12 ± 0.074. In assay [3], the viability score was 1.01 (active).

For the compound `Cc1ccc2c(c1)C1(c3ccccc3)Nc3ccc(C)cc3C1(c1ccccc1)N2` (stereo not drawn), the results for the NF-kB reporter in assay [1] (setting [4]), in assay [1] (agonist: LPS 0.1 ug/mL) and in assay [1] (agonist: MPLA […]) were 0.878 ± 0.082, 0.904 ± 0.078 and 0.86 ± 0.085, respectively. In addition, the IRF reporter in assay [2] (agonist: 3'3'-cGAMP 10 ug/mL) worked out at 0.864 ± 0.071; in assay [2] (agonist: LPS 0.1 ug/mL), 0.996 ± 0.14; in assay [2] (agonist: MPLA […]), 0.969 ± 0.19. For the same compound, the viability score in assay [3] is 1.02 (active).

For the compound `Oc1ccc(Nc2nc(Nc3ccc(O)cc3)nc(N3CCOCC3)n2)cc1`, the NF-kB reporter in assay [1] (setting [4]) was determined as 0.559 ± 0.13; in assay [1] (agonist: LPS 0.1 ug/mL), 2.28 ± 0.18; in assay [1] (agonist: MPLA […]), 4.45 ± 0.34. For the same compound, the IRF reporter in assay [2] (agonist: 3'3'-cGAMP 10 ug/mL) stood at 0.383 ± 0.016; in assay [2] (agonist: LPS 0.1 ug/mL), 2.4 ± 0.25; in assay [2] (agonist: MPLA […]) it was 4.43 ± 1.1. Further, in assay [3], the viability score is 0.757 (active).

As for `NNc1ncnc2scc(-c3ccc(Cl)cc3)c12`, the values for the NF-kB reporter in assay [1] (setting [4]), in assay [1] (agonist: LPS 0.1 ug/mL) and in assay [1] (agonist: MPLA […]) were 0.931 ± 0.071, 0.867 ± 0.07 and 1.32 ± 0.42, respectively. The IRF reporter in assay [2] (agonist: 3'3'-cGAMP 10 ug/mL) came to 0.333 ± 0.015; in assay [2] (agonist: LPS 0.1 ug/mL) it was 1.3 ± 0.15; in assay [2] (agonist: MPLA […]), 1.48 ± 0.21. Also, in assay [3], the viability score is 0.997 (active).

As to `O=C(c1ccc(-c2nc3ccccc3s2)s1)N1CCOCC1`, the NF-kB reporter turned out to be 1.08 ± 0.11 in assay [1] (setting [4]), 1.02 ± 0.15 in assay [1] (agonist: LPS 0.1 ug/mL) and 1.16 ± 0.17 in assay [1] (agonist: MPLA […]). Further, the values for the IRF reporter in assay [2] (agonist: 3'3'-cGAMP 10 ug/mL), in assay [2] (agonist: LPS 0.1 ug/mL) and in assay [2] (agonist: MPLA […]) were 0.879 ± 0.06, 1.19 ± 0.25 and 1.21 ± 0.44, respectively. In addition, the viability score in assay [3] was 0.964 (active).
